This note sets out measurements from PubChem BioAssay AID434970 (Sanford-Burnham Center for Chemical Genomics, 2010).

Among all 11,000 compounds or so, about 310 (2.8%) were called active. Rule as the data show it: active = activity change below about -85%; inactive = the rest. The full list was thinned out, with actives kept by preference.

The subject of this assay is intestinal alkaline phosphatase [Mus musculus]. Kind of assay: activators of mouse IAP, confirmation, biochemical, luminescence, single concentration (AID 434970). The conditions noted are these: purified mouse IAP, CDP-Star luminescence, 30 min, at 10 µM; activation factor: measured here: IAP activation factor, stronger effect = higher value; activity change, negative = activation: stronger effect = lower value.
For `O=C1c2cccc3c(N4CCCCC4)ccc(c23)C(=O)N1CCO`, the activation factor was found to be 1.18 and the activity change, negative = activation was -17.9% (inactive).
As for `CN1CCN(c2ccc(Cl)cc2NC(=O)c2ccc(S(=O)(=O)N3CCCCCC3)cc2)CC1`, the activation factor was found to be 0.982 and the activity change, negative = activation is 1.75% (inactive).
As for `CCCCN1CCc2c([nH]c3c(C)cccc23)C1=O`, the activation factor was 1.06 and the activity change, negative = activation was -6.35% (inactive).
As for `CC1CCCC(NC(=S)Nc2ccc(SC(F)F)cc2)C1C` (centres undefined), the activation factor worked out at 2.09 and the activity change, negative = activation is -109% (active).
On the same counts, the results for `Cc1cc[n+](CCC(=O)O)c2ccccc12` are 0.901 and 9.85% (inactive).
In the case of `Cc1ccc(CNC(N)=S)cc1`, the activation factor turned out to be 1.06 and the activity change, negative = activation was -6.15% (inactive).
Taken in the same sequence, the figures for `O=C(N1CCOCC1)C1(c2ccccc2)CCCCC1` were 0.901 and 9.95% (inactive).
Take `O=C(Nc1cccc(-c2cccc(Cl)c2)c1)C1CCN(Cc2ccon2)CC1`: the activation factor stood at 1.73 and the activity change, negative = activation was -73.1% (active).
Take `CC(=O)Cc1nsc(NC(=O)c2ccc(-c3cccc(C(F)(F)F)c3)o2)n1`: the activation factor stood at 0.948 and the activity change, negative = activation was 5.2% (inactive).
In the case of `O=C(Nc1ccc(Cl)c(Cl)c1)Nc1ccc(Br)cc1F`, the activation factor was found to be 2.24 and the activity change, negative = activation is -124% (active).
As to `CCOc1ccccc1N1CCN(S(=O)(=O)c2ccc3c4c(cccc24)C(=O)N3)CC1`, the activation factor is 0.442 and the activity change, negative = activation is 55.8% (inactive).
For the compound `S=C(NCc1ccccc1)NC1CCCc2ccccc21` (centres undefined), the activation factor is 1.87 and the activity change, negative = activation was -86.8% (inactive).
Take `C[C@H]1CN([C@@H](C)CO)C(=O)c2cc(NC(=O)NC3CCCCC3)ccc2O[C@H]1CN(C)C(=O)Nc1ccc(C(F)(F)F)cc1`: the activation factor turned out to be 1.58 and the activity change, negative = activation was -58.1% (inactive).
Take `O=C(Nc1ccccc1)Nc1nc(-c2ccc(F)cc2)cs1`: the activation factor is 1.62 and the activity change, negative = activation was -62.5% (inactive).
As for `Cc1ccc(NC(=O)NC2CCCCCCC2)cc1C`, the activation factor stood at 2.56 and the activity change, negative = activation is -156% (active).
Taken in the same sequence, the figures for `CCCN(/C=N/c1sc2c(c1C#N)CCCCC2)CCC` were 0.953 and 4.7% (inactive).
As for `COc1ccc(C(=O)O)cc1S(=O)(=O)Nc1cccc(C)c1`, the activation factor worked out at 0.988 and the activity change, negative = activation is 1.25% (inactive).
As for `CCCCOC(=O)c1ccc(NC(=O)Nc2ccc(OC)c(OC)c2)cc1`, the activation factor was 1.64 and the activity change, negative = activation was -63.5% (inactive).
Regarding `CCN1CCN(C(=O)CN(c2ccccc2C)S(C)(=O)=O)CC1`, the activation factor is 1.04 and the activity change, negative = activation was -3.5% (inactive).
Turning to `CC[C@]12c3[nH]c4ccc(Cl)cc4c3CCN1C(=O)[C@@H](CC(=O)NC(C)(C)C)C[C@@H]2C(=O)N1CCN(C(=O)c2ccco2)CC1`, the activation factor stood at 1.14 and the activity change, negative = activation is -13.7% (inactive).
For the compound `CCNC(=O)COc1cc(C)c(Cl)c(C)c1`, the activation factor came out at 1 and the activity change, negative = activation is -0.4% (inactive).
For `COC(=O)c1cccc(NC(=O)Nc2ccc(Cl)cc2)c1`, the activation factor was 1.48 and the activity change, negative = activation is -47.6% (inactive).
For `C[C@@H]1CN([C@@H](C)CO)C(=O)Cc2cc(NC(=O)Nc3cccc4ccccc34)ccc2O[C@@H]1CN(C)Cc1ccc(C(F)(F)F)cc1`, the activation factor turned out to be 1.75 and the activity change, negative = activation was -75% (inactive).
Consider `Cc1noc(-c2ccccc2)c1NC(=O)Nc1ccc(Cl)cc1`, for which the activation factor is 1.7 and the activity change, negative = activation was -70.2% (inactive).
Take `CCOc1ccc(NC(=O)CN(C)CC(=O)NC2CCCc3ccccc32)cc1OCC` (centres undefined): the activation factor was found to be 1.1 and the activity change, negative = activation is -9.8% (inactive).
For `O=C(CCN1CCN(C/C=C/c2ccccc2)CC1)Nc1ccccc1`, the activation factor worked out at 1.08 and the activity change, negative = activation was -8% (inactive).
Taken in the same sequence, the figures for `Oc1c(C=C2N=c3ccccc3=N2)sc(=S)n1-c1ccc(F)cc1` were 0.615 and 38.5% (inactive).
As for `CCCCC1=CC2=C(c3ccco3)C(=O)C(C)(OC(=O)c3ccc(OC)cc3)C(=O)C2=CN1Cc1ccc2c(c1)OCO2` (centres undefined), the activation factor is 0.503 and the activity change, negative = activation was 49.7% (inactive).
Taken in the same sequence, the figures for `FC(F)Oc1ccc(NC(=S)NC2CCSc3ccccc32)cc1` (centres undefined) were 2.75 and -175% (active).
On the same counts, the results for `FC(F)Sc1ccc(NC(=S)NCc2ccccc2)cc1` are 1.27 and -26.5% (inactive).
Taken in the same sequence, the figures for `CCCCCCN(C(=O)CCCN1C(=O)NC(c2ccc(-c3ccccc3)cc2)C(C(=O)OCc2ccccc2)=C1C)C(C)C(=O)NCCCC` (centres undefined) were 1.42 and -41.5% (inactive).
Consider `COc1cccc(NC(=O)Nc2cc(NC(=O)Nc3cccc(OC)c3)c(C)nc2C)c1`, for which the activation factor amounted to 1.65 and the activity change, negative = activation was -65.3% (inactive).
As for `CCCCSCCCNC(=O)Nc1ccc(C)c(C)c1`, the activation factor amounted to 1.25 and the activity change, negative = activation is -24.7% (inactive).
With `O=C(NCCN1CCN(Cc2ccccc2)CC1)Nc1cc(Cl)cc(Cl)c1`, the activation factor worked out at 1.43 and the activity change, negative = activation was -42.5% (inactive).
For `CC(=O)c1cccc(NC(=O)Nc2ccc(C(=O)N3CCOCC3)cc2)c1`, the activation factor turned out to be 1.06 and the activity change, negative = activation is -6.35% (inactive).
For the compound `Cc1ccc(NC(=S)NC2CCSc3ccccc32)cc1C` (centres undefined), the activation factor came out at 2.71 and the activity change, negative = activation was -172% (active).
With `CCOc1ccccc1N(CC(=O)NC1CCCCC1)S(C)(=O)=O`, the activation factor was 0.972 and the activity change, negative = activation is 2.85% (inactive).
Turning to `Cc1ccc(S(=O)(=O)N(CC(=O)Nc2cccc(N(C)S(C)(=O)=O)c2)c2ccc(Cl)c(Cl)c2)cc1`, the activation factor is 1.73 and the activity change, negative = activation is -73.1% (inactive).
Consider `O=C1Nc2ccccc2C(O)(C(=O)NC2CC2)N1c1ccc(Cl)c(Cl)c1` (centres undefined), for which the activation factor stood at 0.911 and the activity change, negative = activation is 8.85% (inactive).
Taken in the same sequence, the figures for `Cc1cccc(CN2CCC(CNC(=O)Nc3ccc(F)c(Cl)c3)CC2)c1` were 2.15 and -115% (active).
Taken in the same sequence, the figures for `O=C(O)CCN(CCC(=O)O)c1ccccc1` were 1.02 and -1.9% (inactive).
Taken in the same sequence, the figures for `Cc1ccc2[nH]c3c(N4CCN(Cc5ccccc5)CC4)ncnc3c2c1` were 1.25 and -24.6% (inactive).
Consider `O=C(Nc1scc(-c2ccccc2)c1C(=O)O)c1ccco1`, for which the activation factor came to 0.964 and the activity change, negative = activation is 3.6% (inactive).
Consider `COc1ccc(C2CC(c3ccccc3Br)=NN2c2ccc(S(N)(=O)=O)cc2)cc1` (centres undefined), for which the activation factor was determined as 1.27 and the activity change, negative = activation was -26.8% (inactive).
As to `O=C(Nc1cccc(F)c1)Nc1cccc(Cl)c1`, the activation factor stood at 2.11 and the activity change, negative = activation was -111% (active).
Consider `CCCCNC(=O)C(C1CCCCC1)N(CCN(C)C)C(=O)CCCN1C(=O)NC(c2ccc(-c3ccccc3)cc2)C(C(=O)OCc2ccccc2)=C1C` (centres undefined), for which the activation factor was 2.49 and the activity change, negative = activation is -148% (active).
Consider `COc1cccc(NC(=O)CCN2CCN(c3ccccc3F)CC2)c1`, for which the activation factor was 1.09 and the activity change, negative = activation is -8.65% (inactive).
Turning to `Cc1ccc(NC(=O)C2CCN(C(=O)NC3CCCCC3)CC2)c(C)c1`, the activation factor was determined as 1.02 and the activity change, negative = activation is -1.95% (inactive).
Take `CC[C@H](C)[C@@H](C(=O)NCCCCCCCCCCC(=O)N1CCN(C(=O)OC(C)(C)C)CC1)n1cc(CCCCN=C(NC(=O)OC(C)(C)C)NC(=O)OC(C)(C)C)nn1`: the activation factor came out at 2.29 and the activity change, negative = activation was -128% (active).
With `C[C@@H]1CN([C@@H](C)CO)C(=O)c2cc(NC(=O)Nc3ccc4c(c3)OCO4)ccc2O[C@H]1CN(C)S(=O)(=O)c1ccc(F)cc1`, the activation factor came to 1.65 and the activity change, negative = activation was -64.8% (inactive).
For `O=C(Nc1ccc(Cl)cc1)Nc1ccc(-c2cnco2)cc1`, the activation factor stood at 1.34 and the activity change, negative = activation is -34.5% (inactive).
As to `Cc1nn(Cc2ccc(Cl)cc2)c(C)c1NC(=O)c1c(-c2ccccc2)noc1C`, the activation factor worked out at 1.03 and the activity change, negative = activation was -2.7% (inactive).
